Measured values: PubChem BioAssay (NCI)
Compounds without any hit were thinned out: in the full panel of roughly 83,000, 20% have a hit.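 Growth was measured after 48 h exposure to one concentration of compound in 96-well plates. Values under 10 count as active.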 Values without a mark were called inactive. Activity calls are given as the source filed them.

Columns and labels:
Assay in all cases: NCI-60 one-dose screen, 48 h (100 = growth as untreated, 0 = no growth, -100 = all killed)
HCT-15 colon = details: 10 µM unless noted
HT29 colon = details: 10 µM unless noted
SNB-75 CNS = details: 10 µM unless noted
SNB-19 CNS = details: 10 µM unless noted
U251 CNS = details: 10 µM unless noted
PC-3 prostate = details: 10 µM unless noted
SK-MEL-5 melanoma = details: 10 µM unless noted
UACC-62 melanoma = details: 10 µM unless noted
LOX IMVI melanoma = details: 10 µM unless noted
SK-MEL-2 melanoma = details: 10 µM unless noted
EKVX NSCLC = details: 10 µM unless noted
SN12C renal = details: 10 µM unless noted
UO-31 renal = details: 10 µM unless noted
A498 renal = details: 10 µM unless noted
CCRF-CEM leukemia = details: 10 µM unless noted
MOLT-4 leukemia = details: 10 µM unless noted
ACHN renal = details: 10 µM unless noted
SK-MEL-28 melanoma = details: 10 µM unless noted
TK-10 renal = details: 10 µM unless noted
CAKI-1 renal = details: 10 µM

| SMILES | growth (HCT-15 colon) | growth (HT29 colon) | growth (SNB-75 CNS) | growth (SNB-19 CNS) | growth (U251 CNS) | growth (PC-3 prostate) | growth (SK-MEL-5 melanoma) | growth (UACC-62 melanoma) | growth (LOX IMVI melanoma) | growth (SK-MEL-2 melanoma) | growth (EKVX NSCLC) | growth (SN12C renal) | growth (UO-31 renal) | growth (A498 renal) | growth (CCRF-CEM leukemia) | growth (MOLT-4 leukemia) | growth (ACHN renal) | growth (SK-MEL-28 melanoma) | growth (TK-10 renal) | growth (CAKI-1 renal) |
| --- | --- | --- | --- | --- | --- | --- | --- | --- | --- | --- | --- | --- | --- | --- | --- | --- | --- | --- | --- | --- |
| CCCCCCCCCCCCCCCCCCNCc1ccc(Cl)cc1 | -87.1% (active) | -94.7% (active) | -60.9% (active) | -67.6% (active) | -84.8% (active) | -89.3% (active) | 11.8% | -46.7% (active) | -74.6% (active) | -73.3% (active) | -30.2% (active) | -60.8% (active) | -78.6% (active) | -75.8% (active) | -45.9% (active) | -62.1% (active) |  |  |  |  |
| CCCOC(=O)c1ccc([N+](=O)[O-])o1 | 102% | 92.2% | 83.7% | 111% | 101% | 91.6% | 116% | 104% | 101% | 102% | 112% | 103% | 96.2% |  | 97.4% |  | 105% |  |  |  |
| CN1CCN(Cn2nc(-c3cc(Cl)cc(Cl)c3Cl)n(/N=C/c3ccc(Cl)cc3)c2=S)CC1 | 93.5% | 117% | 107% | 96.6% | 93.1% | 82.4% | 92.3% |  | 90.4% | 97.6% | 118% | 96.4% | 88% | 97.8% | 33.4% | 59% | 100% | 111% | 94.6% |  |
| NCC(=O)NS(=O)(=O)OC[C@H]1O[C@@H](n2cnc3c(N)ncnc32)[C@H](O)[C@@H]1O | 11.4% | 6% (active) | -6.72% (active) | -6.06% (active) | -39.3% (active) | 9.66% (active) | -0.341% (active) | 30.7% | -45.6% (active) | -34.4% (active) | 44.1% | 1.03% (active) |  | -58.8% (active) | 21.7% | 1.15% (active) | 11.8% |  |  | 5.11% (active) |
| C=CCOc1ccc(/C(Cl)=N/N=C(\Cl)c2cc(OC)c(OC)c(OC)c2)cc1 | 67.3% | 53.2% | 104% | 80.7% | 72.8% | 65.1% | 68.5% |  | 80.5% | 71.8% | 88.7% | 84.1% | 68% | 76.8% | 34% | 30.8% |  | 88.1% | 96.4% |  |
| O=C(Nc1cccc(-n2ccc3c(NC(=O)c4ccccc4)nccc32)c1)c1cccc(C(F)(F)F)c1 | 9.77% (active) | -13.2% (active) | 44.6% | 28.5% | 7.1% (active) | 33.2% | -45.4% (active) |  | 8.39% (active) | 18.8% | 43.4% | 25% | 22.4% | 7.75% (active) | 8.28% (active) | 13.1% | 24.7% | 40.9% |  | 9.21% (active) |
| COc1ccc(-c2nnc(SCC(=O)N3CCN(c4cc5c(cc4F)c(=O)c(C(=O)O)cn5C4CC4)CC3)o2)cc1OC | 93.6% | 94.6% | 98.4% | 97.4% | 98.4% | 59.2% | 99.7% |  | 81.6% | 103% | 102% | 97.6% | 93.7% | 96.7% | 82.6% | 77.4% | 102% | 95.2% |  | 97.1% |
| O=C(COc1ccc(Cl)cc1Cl)N1N=C(c2ccc(Cl)cc2Cl)CC1(O)c1cc(F)c(Cl)cc1Cl (centres undefined) | 158% | 116% | 108% | 88% | 131% | 102% | 80.8% | 156% | 128% |  | 87.7% | 155% | 76.3% | 142% | 125% | -47.9% (active) | 234% |  | 139% |  |
| COc1ccc(-c2nn(-c3ccc(NC(=O)c4cc(Cl)cc(Cl)c4)cc3)cc2-c2ccncc2)cc1Cl | 21.7% | 8.22% (active) | 72.4% | 82.8% | 39.2% | 47.9% | 54.8% |  | 22.9% | 49.9% | 74.6% | 85% | 25% | 50.9% | 54.8% | 18.9% | 63.6% | 75.1% |  | 7.27% (active) |
| O=S(=O)(O)c1ccc(F)cc1 | 104% | 96.5% | 101% | 114% | 109% | 106% | 105% |  | 98.9% | 93.6% | 101% | 111% | 86.4% | 101% | 90.6% | 98.5% |  | 111% | 90.2% |  |
| O=C(NCCNc1nccc(-c2c(-c3cccc(O)c3)nc3sccn23)n1)c1cccc(C(F)(F)F)c1 | 87.8% | 81.1% | 73.8% | 116% | 84.8% | 67.3% | 52.6% |  | 53.4% | 62.1% | 91.6% | 83.2% | 73.4% | 84.5% | 37.5% | 61.5% | 66.1% | 38.5% |  | 75.6% |
| CCn1c(SC)nnc1-c1cc2c([nH]c3ccccc32)c(-c2cccc(O)c2)n1 | 20.4% | 50.7% | -23.1% (active) | 52.8% | 15.5% | 24.6% | -16.2% (active) |  | 16.5% | 15.6% | 21.6% | 39.5% | 24.1% | -2.24% (active) | 18.4% |  | 30.5% | 41.3% |  | 25.3% |
| CCOC(=O)NNc1nncc2ccccc12 | 101% | 104% | 120% | 99.2% | 97.2% | 97.7% | 105% |  | 90.8% | 119% | 78.3% | 97% | 90.4% | 96% | 109% | 94% |  | 122% | 106% | 84.1% |
| CC(=O)N[C@@H](CNC(=O)c1cc(NC(=O)c2cc(NC(=O)c3cc(NC(=O)c4nccn4C)cn3C)cn2C)cn1C)CC(=O)Nc1cn(C)c(C(=O)Nc2cc(C(=O)Nc3cc(C(=O)Nc4cc(C(=O)NCCCN(C)CCCNC(=O)c5cccc(C(=O)O)c5)n(C)c4)n(C)c3)n(C)c2)n1 | 103% | 67.6% | 107% | 86.3% | 64% | 88.6% | 96.6% |  | 80.7% | 89.4% | 102% | 100% | 77.1% | 92.9% | 103% | 120% | 75.1% | 107% | 93.1% |  |
| Cc1cc(SCc2ccc(Cl)cc2Cl)nc(SCc2ccc(Cl)cc2Cl)n1 | 93% | 97.9% | 96.1% | 111% | 105% | 108% | 96.1% |  | 99.5% | 103% | 88.5% | 112% | 97.5% | 98.7% | 108% | 104% |  | 98.8% | 94.9% |  |
| CNCCCOc1c(Br)cc(CCNC(=O)/C(Cc2ccc(OC)c(Br)c2)=N/O)cc1Br | 22.9% | 5.72% (active) | 50.6% | 50.3% | 27.5% | 34.5% | 38.9% |  | -35.4% (active) | 40% | 65.5% | 57.6% | 41.7% | 39.4% | 31.6% | 10.3% |  | -21.7% (active) | 74.1% |  |
| CC1(C)N=C(N)N=C(N)N1c1cccc(CCCCc2ccccc2)c1 | 37.1% | -5.08% (active) | -5.66% (active) | 17.2% | 11.5% | -30% (active) | -96.7% (active) |  | 13.2% | 7.3% (active) | 7.11% (active) | 9.06% (active) | 27.2% | 61.7% | 7.35% (active) | -35.9% (active) | 33% | 42.6% | 17.9% |  |
